Data published in the supplement of paper PMC10849652.
Targets with a hit are over-represented here; the source holds about 8,800 in all. About 0.5% of all pairs of compound and target were hits. Values without a mark were called inactive.

Tests used:
Assay in all cases: log2 fold change, soluble protein after heating vs DMSO (PISA); higher = thermal stabilisation; K562 lysate, 10 uM; active = over 0.2 and 3.5 SD of the protein, either way, in both replicates (recomputed)
alvocidib = compound: CN1CC[C@H](c2c(O)cc(O)c3c(=O)cc(-c4ccccc4Cl)oc23)[C@H](O)C1 [alvocidib]
How it was run: (§1)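 K562 pellets were dounce-homogenised in PBS pH 7.4 with 1 mM MgCl2, and the crude extract at 1 mg/mL protein was treated with 10 μM compound for 30 min. Aliquots were heated for 3 min across 48°C-58°C, pooled, and brought to 0.5% NP-40 at 4°C; soluble protein was the supernatant after 21,000xg for 90 min. Soluble protein was quantified by TMTpro 16plex LC-MS/MS with channel sums equalised, and reported as log2 fold change in thermal stability against DMSO controls, with values from duplicates.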

Tubastatin A = compound: CN1CCc2c(c3ccccc3n2Cc2ccc(C(=O)NO)cc2)C1 [Tubastatin A]
How it was run: as §1

[1] = compound: CNC(=O)C1=CC=CC=C1NC2=NC(=NC=C2Cl)NC3=C(C=C(C=C3)N4CCOCC4)OC
How it was run: as §1

defactinib = compound: CNC(=O)c1ccc(Nc2ncc(C(F)(F)F)c(NCc3nccnc3N(C)S(C)(=O)=O)n2)cc1 [defactinib]
How it was run: as §1

[2] = compound: CNc1nc(-c2ccc3c(N)n[nH]c3c2)cc(N2C[C@@H](C(=O)NC3CCCCC3)CC[C@H]2C)n1
How it was run: as §1

encorafenib = compound: COC(=O)N[C@@H](C)CNc1nccc(-c2cn(C(C)C)nc2-c2cc(Cl)cc(NS(C)(=O)=O)c2F)n1 [encorafenib]
How it was run: as §1

[3] = compound: COC(=O)[C@H](CCSC)NC(=O)C1=C(C=C(C=C1)NC[C@H](CS)N)C2=CC=CC=C2
How it was run: as §1

[4] = compound: COc1cc2nc(-c3cc(F)ccc3O)nc(N[C@@H]3CNC[C@H]3C(C)(C)O)c2cc1OC
How it was run: as §1

alisertib = compound: COc1cc(Nc2ncc3c(n2)-c2ccc(Cl)cc2C(c2c(F)cccc2OC)=NC3)ccc1C(=O)O [alisertib]
How it was run: as §1

gefitinib = compound: COc1cc2ncnc(Nc3ccc(F)c(Cl)c3)c2cc1OCCCN1CCOCC1 [gefitinib]
How it was run: as §1

UniProt Q9UGU0, sequence (Q9UGU0 whole entry, looked up): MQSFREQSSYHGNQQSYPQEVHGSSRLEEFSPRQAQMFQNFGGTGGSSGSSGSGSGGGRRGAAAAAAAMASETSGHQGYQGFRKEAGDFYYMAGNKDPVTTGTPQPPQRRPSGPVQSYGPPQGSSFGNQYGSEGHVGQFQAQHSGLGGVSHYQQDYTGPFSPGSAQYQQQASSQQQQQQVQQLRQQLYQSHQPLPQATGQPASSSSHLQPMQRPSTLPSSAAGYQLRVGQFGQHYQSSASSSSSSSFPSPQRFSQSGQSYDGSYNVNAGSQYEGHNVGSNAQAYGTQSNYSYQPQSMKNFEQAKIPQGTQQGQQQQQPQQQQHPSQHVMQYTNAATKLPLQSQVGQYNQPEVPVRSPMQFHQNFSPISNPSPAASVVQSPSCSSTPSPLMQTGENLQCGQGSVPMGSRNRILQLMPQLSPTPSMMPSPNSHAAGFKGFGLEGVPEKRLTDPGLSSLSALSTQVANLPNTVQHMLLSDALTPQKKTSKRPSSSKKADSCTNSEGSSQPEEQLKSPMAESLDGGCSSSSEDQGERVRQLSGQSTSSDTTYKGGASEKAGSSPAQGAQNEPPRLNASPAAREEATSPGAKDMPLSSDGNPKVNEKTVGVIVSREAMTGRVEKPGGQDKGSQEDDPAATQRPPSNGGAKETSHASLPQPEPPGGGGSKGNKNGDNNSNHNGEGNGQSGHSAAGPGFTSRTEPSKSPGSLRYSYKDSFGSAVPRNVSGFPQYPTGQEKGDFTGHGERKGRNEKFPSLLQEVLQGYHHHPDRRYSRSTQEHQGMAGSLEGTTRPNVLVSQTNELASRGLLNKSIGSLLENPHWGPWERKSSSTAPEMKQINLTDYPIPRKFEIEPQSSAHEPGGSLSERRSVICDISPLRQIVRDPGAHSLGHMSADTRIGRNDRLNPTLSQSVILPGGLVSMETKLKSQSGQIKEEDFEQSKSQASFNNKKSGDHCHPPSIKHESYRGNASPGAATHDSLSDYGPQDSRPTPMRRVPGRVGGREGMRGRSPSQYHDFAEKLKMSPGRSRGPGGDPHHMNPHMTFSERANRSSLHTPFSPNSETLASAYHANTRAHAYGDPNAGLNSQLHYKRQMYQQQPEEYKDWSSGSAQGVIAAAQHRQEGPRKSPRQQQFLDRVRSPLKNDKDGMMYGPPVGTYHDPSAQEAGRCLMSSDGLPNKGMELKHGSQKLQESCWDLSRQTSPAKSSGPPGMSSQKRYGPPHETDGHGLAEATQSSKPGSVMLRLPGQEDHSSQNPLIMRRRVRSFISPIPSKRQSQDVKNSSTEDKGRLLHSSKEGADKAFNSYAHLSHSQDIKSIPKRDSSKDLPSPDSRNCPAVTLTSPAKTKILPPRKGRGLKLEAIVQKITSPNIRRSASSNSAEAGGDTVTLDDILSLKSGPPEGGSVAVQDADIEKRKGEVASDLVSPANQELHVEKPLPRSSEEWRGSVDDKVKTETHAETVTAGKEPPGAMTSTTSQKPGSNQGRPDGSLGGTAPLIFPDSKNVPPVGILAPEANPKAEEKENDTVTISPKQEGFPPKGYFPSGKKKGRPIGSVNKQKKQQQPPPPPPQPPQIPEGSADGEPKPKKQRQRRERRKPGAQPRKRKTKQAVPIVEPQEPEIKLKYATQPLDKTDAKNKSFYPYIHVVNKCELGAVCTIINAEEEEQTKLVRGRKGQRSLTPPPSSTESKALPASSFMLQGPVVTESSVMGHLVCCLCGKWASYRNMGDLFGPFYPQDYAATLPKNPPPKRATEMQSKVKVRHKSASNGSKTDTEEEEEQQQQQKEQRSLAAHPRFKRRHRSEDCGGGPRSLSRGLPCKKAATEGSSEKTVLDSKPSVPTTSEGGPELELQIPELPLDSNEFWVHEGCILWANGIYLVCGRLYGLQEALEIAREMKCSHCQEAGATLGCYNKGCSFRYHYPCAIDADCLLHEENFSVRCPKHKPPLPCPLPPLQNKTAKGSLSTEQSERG
UniProt Q9P0S9, sequence (Q9P0S9 whole entry, looked up): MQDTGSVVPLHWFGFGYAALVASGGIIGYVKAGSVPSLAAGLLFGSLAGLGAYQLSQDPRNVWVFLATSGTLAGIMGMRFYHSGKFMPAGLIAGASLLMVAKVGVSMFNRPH
UniProt Q96RT8, sequence (Q96RT8 whole entry, looked up): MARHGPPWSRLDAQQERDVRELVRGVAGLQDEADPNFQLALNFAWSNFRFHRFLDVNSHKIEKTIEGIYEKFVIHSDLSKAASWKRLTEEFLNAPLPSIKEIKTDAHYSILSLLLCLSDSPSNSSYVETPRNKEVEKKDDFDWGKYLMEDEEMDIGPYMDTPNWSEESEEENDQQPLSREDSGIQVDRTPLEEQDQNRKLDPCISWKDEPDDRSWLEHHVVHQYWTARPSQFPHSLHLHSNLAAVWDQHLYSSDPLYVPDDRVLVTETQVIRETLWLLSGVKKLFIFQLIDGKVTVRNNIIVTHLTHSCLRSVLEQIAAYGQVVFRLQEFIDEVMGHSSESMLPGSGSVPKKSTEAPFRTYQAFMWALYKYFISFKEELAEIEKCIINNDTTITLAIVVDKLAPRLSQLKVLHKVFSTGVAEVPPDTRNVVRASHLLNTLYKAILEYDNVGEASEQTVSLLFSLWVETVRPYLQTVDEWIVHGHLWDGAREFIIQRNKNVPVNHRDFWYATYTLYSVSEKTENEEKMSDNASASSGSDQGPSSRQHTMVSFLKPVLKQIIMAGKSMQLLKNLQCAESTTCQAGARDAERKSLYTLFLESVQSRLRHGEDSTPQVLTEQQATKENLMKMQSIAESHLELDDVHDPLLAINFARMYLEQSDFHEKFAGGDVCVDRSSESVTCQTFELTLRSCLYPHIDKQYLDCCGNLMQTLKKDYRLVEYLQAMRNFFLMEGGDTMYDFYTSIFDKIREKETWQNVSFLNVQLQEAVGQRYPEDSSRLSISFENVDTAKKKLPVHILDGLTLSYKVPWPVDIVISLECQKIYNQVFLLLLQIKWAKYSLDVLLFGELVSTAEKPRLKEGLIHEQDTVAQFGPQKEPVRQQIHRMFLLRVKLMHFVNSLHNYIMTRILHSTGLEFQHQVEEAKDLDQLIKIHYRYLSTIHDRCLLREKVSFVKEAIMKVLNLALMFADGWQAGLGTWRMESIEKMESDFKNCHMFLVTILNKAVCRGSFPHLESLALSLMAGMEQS
UniProt Q8TDI8, sequence (Q8TDI8 whole entry, looked up): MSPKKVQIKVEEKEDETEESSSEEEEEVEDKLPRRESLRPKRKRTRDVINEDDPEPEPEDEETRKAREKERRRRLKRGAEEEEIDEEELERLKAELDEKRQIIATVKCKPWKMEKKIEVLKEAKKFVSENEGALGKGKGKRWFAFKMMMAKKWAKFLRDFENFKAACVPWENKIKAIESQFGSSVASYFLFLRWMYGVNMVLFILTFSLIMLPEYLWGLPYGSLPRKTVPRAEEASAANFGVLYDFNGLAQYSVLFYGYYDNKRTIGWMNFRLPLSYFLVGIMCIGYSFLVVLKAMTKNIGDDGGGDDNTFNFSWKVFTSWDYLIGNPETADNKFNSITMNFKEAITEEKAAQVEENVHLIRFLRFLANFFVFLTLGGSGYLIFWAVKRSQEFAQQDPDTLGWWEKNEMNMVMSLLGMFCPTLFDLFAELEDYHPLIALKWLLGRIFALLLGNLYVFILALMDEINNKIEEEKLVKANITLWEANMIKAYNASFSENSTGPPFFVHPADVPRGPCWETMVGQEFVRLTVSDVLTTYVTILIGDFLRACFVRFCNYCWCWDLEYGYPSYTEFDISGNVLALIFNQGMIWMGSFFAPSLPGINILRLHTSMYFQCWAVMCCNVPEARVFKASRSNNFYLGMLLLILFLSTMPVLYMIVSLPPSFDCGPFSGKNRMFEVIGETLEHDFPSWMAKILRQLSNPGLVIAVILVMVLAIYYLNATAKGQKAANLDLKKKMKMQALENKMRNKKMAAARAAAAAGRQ
UniProt P62328, sequence (P62328 whole entry, looked up): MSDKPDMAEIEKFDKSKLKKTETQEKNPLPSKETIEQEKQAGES
UniProt Q8NDZ6, sequence (Q8NDZ6 whole entry, looked up): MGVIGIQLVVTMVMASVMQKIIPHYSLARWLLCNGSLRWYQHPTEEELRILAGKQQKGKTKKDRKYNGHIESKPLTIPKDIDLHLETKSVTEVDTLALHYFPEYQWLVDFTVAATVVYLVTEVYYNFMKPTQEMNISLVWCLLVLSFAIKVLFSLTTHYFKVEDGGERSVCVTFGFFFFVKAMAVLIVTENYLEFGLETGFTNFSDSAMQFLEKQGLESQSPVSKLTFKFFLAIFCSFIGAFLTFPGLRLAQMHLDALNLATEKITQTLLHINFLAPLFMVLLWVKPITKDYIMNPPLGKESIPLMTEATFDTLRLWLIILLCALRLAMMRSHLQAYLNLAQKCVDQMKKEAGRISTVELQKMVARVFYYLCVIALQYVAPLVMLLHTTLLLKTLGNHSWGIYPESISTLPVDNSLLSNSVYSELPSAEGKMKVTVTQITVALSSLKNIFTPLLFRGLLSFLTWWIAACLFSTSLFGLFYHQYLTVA
UniProt P15884, sequence (P15884 whole entry, looked up): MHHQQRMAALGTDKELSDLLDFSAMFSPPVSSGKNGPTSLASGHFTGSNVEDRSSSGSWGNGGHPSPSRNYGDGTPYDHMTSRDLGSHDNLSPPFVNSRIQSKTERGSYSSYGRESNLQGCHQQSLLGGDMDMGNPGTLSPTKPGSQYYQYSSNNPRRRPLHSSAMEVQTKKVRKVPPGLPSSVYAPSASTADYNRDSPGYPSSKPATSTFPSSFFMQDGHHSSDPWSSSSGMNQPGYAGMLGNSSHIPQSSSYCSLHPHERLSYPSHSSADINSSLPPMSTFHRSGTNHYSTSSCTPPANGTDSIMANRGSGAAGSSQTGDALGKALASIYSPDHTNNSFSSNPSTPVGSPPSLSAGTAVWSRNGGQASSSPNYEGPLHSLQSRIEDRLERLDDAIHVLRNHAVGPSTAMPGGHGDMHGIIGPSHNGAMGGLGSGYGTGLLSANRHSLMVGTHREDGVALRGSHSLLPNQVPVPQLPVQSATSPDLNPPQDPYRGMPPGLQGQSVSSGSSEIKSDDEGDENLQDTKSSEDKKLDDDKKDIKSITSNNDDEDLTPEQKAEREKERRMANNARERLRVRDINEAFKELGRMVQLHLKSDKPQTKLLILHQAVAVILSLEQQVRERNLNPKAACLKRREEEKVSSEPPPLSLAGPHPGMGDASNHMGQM

| Target | log2 fold change (alvocidib) | log2 fold change (Tubastatin A) | log2 fold change [1] | log2 fold change (defactinib) | log2 fold change [2] | log2 fold change (encorafenib) | log2 fold change [3] | log2 fold change [4] | log2 fold change (alisertib) | log2 fold change (gefitinib) |
| --- | --- | --- | --- | --- | --- | --- | --- | --- | --- | --- |
| UCHL5 (UniProt Q5LJA9) | 0.049 | -0.153 | 0.005 | 0.015 | -0.156 | 0.007 | 0.091 | -0.011 |  |  |
| TTI2 (UniProt Q6NXR4) | -0.006 | -0.081 | 0.03 | 0.069 | 0.006 | 0.072 | 0.015 | 0.024 | 0.004 | -0.034 |
| TUBGCP3 (UniProt Q96CW5) | -0.003 | -0.094 | 0.026 | 0.022 | -0.024 | 0.024 | 0.011 | -0.017 | 0.044 | 0.056 |
| TFPI (UniProt P10646) | 0.245 | -0.012 | 0.036 | 0.056 |  | 0.072 | -0.017 | -0.128 | -0.003 | 0.061 |
| TBL3 (UniProt Q12788) | -0.019 | -0.08 | 0.014 | 0.016 | 0.01 | -0.021 | 0.072 | 0.006 | 0.015 | -0.123 |
| TMEM167B (UniProt Q9NRX6) | -0.167 | -0.028 | 0.06 | 0.015 |  | 0.026 | -0.022 | 0.032 | 0.012 | 0.032 |
| UBXN10 (UniProt Q96LJ8) | -0.036 | -0.02 | 0.051 | 0.026 | 0.019 | 0.045 | -0.116 | -0.006 |  |  |
| TDRKH (UniProt Q9Y2W6) | -0.017 | -0.064 | 0.019 | 0.033 | 0.042 | 0.007 | 0.008 | 0.04 | -0.049 | 0.001 |
| TUBA4A (UniProt P68366) | 0.003 | -0.068 | 0.049 | 0.014 | -0.001 | -0.039 | 0.125 | 0.032 | 0.027 | 0.007 |
| TMEM161B (UniProt Q8NDZ6) | -0.03 | 0.035 | -0.022 | 0.067 |  | 0.047 | 0 | 0.033 | -0.222 | -0.008 |
| TMEM132A isoform 2 (UniProt Q24JP5) | -0.381 | 0.136 | -0.097 |  |  | -0.064 | -0.042 | 1.16 (active) |  |  |
| TNIK isoform 5 (UniProt Q9UKE5) | 0.012 | -0.015 |  |  | -0.04 |  |  | 0.214 |  |  |
| TLE3 (UniProt H0YL70) |  |  |  |  | 0.153 |  |  |  |  |  |
| TMC1 (UniProt Q8TDI8) |  | -0.088 | -0.028 | -0.002 |  | 0.03 | 0.054 | 0.021 | 0.216 | 0.215 |
| TCF20 (UniProt Q9UGU0) | -0.017 |  | 0.01 |  | 0.615 (active) |  |  | 0.167 |  |  |
| TCF4 (UniProt P15884) | 0.005 | -0.282 |  |  | -0.009 | 0.17 | -0.099 | 0.212 | 0.078 | 0.06 |
| TUBB4A (UniProt P04350) | -0.006 | -0.113 | -0.029 |  | 0.051 | -0.027 | 0.112 | -0.002 | 0.021 | 0.101 |
| TBK1 (UniProt Q9UHD2) |  | -0.16 | 0.528 (active) | 0.328 | -0.035 | 0.014 | -0.293 | -0.007 | 0.039 | -0.032 |
| TM2D3 (UniProt Q9BRN9) | -0.291 | -0.125 | 0.008 |  |  | -0.116 | -0.116 |  |  |  |
| UBAP2L isoform 1 (UniProt Q14157) |  | -0.006 |  |  |  |  |  |  | 0.032 | -0.088 |
| UBR4 isoform 4 (UniProt Q5T4S7) |  | -0.337 | -0.16 | -0.032 | 0.144 | -0.028 | 0.062 | 0.064 |  |  |
| UBAP2L (UniProt F8W726) |  |  |  | 0.06 |  |  |  | 0.093 |  |  |
| TRPM4 (UniProt Q8TD43) | -0.401 | 0.053 | -0.163 |  | 0.14 |  |  |  |  |  |

| Target | log2 fold change (alvocidib) | log2 fold change (Tubastatin A) | log2 fold change [1] | log2 fold change (defactinib) | log2 fold change [2] | log2 fold change (encorafenib) | log2 fold change [3] | log2 fold change [4] | log2 fold change (alisertib) | log2 fold change (gefitinib) |
| --- | --- | --- | --- | --- | --- | --- | --- | --- | --- | --- |
| TFPT (UniProt P0C1Z6) |  |  | -0.041 |  | 0.381 (active) |  |  | 0.027 |  |  |
| TCF3 isoform 2 (UniProt P15923) |  | 0.055 | 0.214 |  |  |  |  |  |  |  |
| TMEM154 (UniProt Q6P9G4) |  | 0.063 |  |  | -0.099 | -0.015 | 0.023 |  |  |  |
| TRIM3 (UniProt O75382) |  |  | 0.06 | -0.095 |  | 0.034 | 0.041 | 0.069 |  |  |
| TXNRD2 isoform 3 (UniProt Q9NNW7) |  | 0.072 | 0.194 |  |  |  |  |  |  |  |
| TMEM14C (UniProt Q9P0S9) |  | -0.463 (active) | 0.033 | 0.205 | 0.011 | 0.004 | 0.022 | -0.168 | -0.011 | 0.003 |
| TGFBR1 isoform 2 (UniProt P36897) |  |  | 0.156 |  | -0.004 | -0.017 | 0.077 |  |  |  |
| TMSB4X (UniProt P62328) | 0.401 | 0.102 | -0.045 |  |  | 0.043 | -0.055 | 0.063 | -0.143 | -0.001 |
| TMPO isoform 2 (UniProt P42167) |  |  |  | 0.058 | 0.186 | -0.113 | -0.14 |  |  |  |
| UBAP2 (UniProt Q5JV08) |  |  |  |  |  |  |  |  | -0.165 | -0.139 |
| TEC (UniProt P42680) |  |  |  | 0.07 |  | -0.044 | -0.036 | -0.028 | -0.086 | -0.027 |
| TUBGCP5 (UniProt Q96RT8) | -0.069 | -0.128 |  | -0.159 | -0.055 | 0.179 | 0.145 | 0.025 | -0.023 | -0.007 |
| UBN1 (UniProt Q9NPG3) | -0.176 |  |  | -0.044 | -0.076 | 0.059 | 0.088 | 0.09 |  |  |
| TTC37 (UniProt Q6PGP7) |  | 0.072 | -0.13 | -0.061 | 0.185 |  |  | 0.043 | 0.032 | 0.081 |
| TFPI isoform 2 (UniProt P10646) |  |  |  | -0.109 |  |  |  |  |  |  |
| TRAF7 (UniProt Q6Q0C0) | 0.058 | -0.008 |  | 0.141 | 0.025 | 0.015 | -0.11 |  | -0.05 | -0.099 |
| TNIK (UniProt C9J338) | -0.155 |  | -0.211 | -0.014 | 0.306 | -0.012 | 0.005 | 0.076 |  |  |
| TASP1 (UniProt Q9H6P5) |  | 0.087 | -0.119 |  | 0.112 | -0.035 | 0.103 | -0.048 | -0.151 | -0.046 |
| U2AF1L5 (UniProt P0DN76) | -0.58 | -0.193 | -0.044 |  | -0.023 | -0.101 | 0.096 | -0.013 | -0.045 | -0.061 |
| UCP2 (UniProt P55851) |  | 0.182 |  | 0.096 |  |  |  |  | 0.033 | 0.045 |
| TNFAIP3 (UniProt P21580) | 0.005 | -0.076 | 0.022 |  | -0.009 | 0.276 (active) | 0.228 | 0.031 | 0.002 | -0.028 |
| TPD52L2 isoform 3 (UniProt O43399) | 0.127 | 0.165 | 0.144 |  |  |  |  |  | 0.094 | -0.244 |
